Measured values from PubChem BioAssay AID1159607 (Small Molecule Screening Facility, UW Madison, 2016).
About 400 (0.57%) of roughly 70,000 compounds were called active. This is one part of a sample in which actives are shown more often than they occur. No stated cut-off is given here; in the data, active means FP signal below about 40; inactive means the rest.

What follows are compounds tested on RMI core complex (RMI1/RMI2) binding to FANCM MM2 peptide, human (assay: disruptors of RMI1/RMI2 association with MM2 peptide – biochemical, fluorescence polarization, human, primary screen (AID 1159607)). Conditions: RMI core complex with F-MM2 peptide, at 33 µM, stronger effect = lower value.

SMILES	FP signal (polarization)
Cc1cc(C)c2nc(N(CCN(C)C)C(=O)/C=C/c3cccs3)sc2c1	92 (inactive)
Cc1ccc(C(C)C)c(OCCCn2c3ccccc3c3nc4ccccc4nc32)c1	27 (active)
COc1ccc(CC(=O)Nc2ccc(SCC(=O)N3CCCC3)nn2)cc1OC	61 (inactive)
Cc1c(NC(=S)Nc2ccc3c(c2)OCO3)c(=O)n(-c2ccccc2)n1C	59 (inactive)
COCC(=O)Nc1ccc2c(c1)C(=O)N(C)c1cc(C)ccc1O2	69 (inactive)
O=C(NCc1cccs1)C(=O)N1CCN(c2cccc(Cl)c2)CC1	53 (inactive)
C=CCc1cccc2cc(C(=O)Nc3cc(OC)c(Cl)cc3OC)c(=O)oc12	60 (inactive)
O=c1c2scc(-c3ccccc3)c2ncn1Cc1ccccc1	64 (inactive)
O=C(CSc1nc2ccc(Br)cc2c2nc3ccccc3n12)NCC1CCCO1 (stereo unspecified)	57 (inactive)
Cc1ccc2nc(NC(=O)CSc3nnc4ccc(-c5ccccn5)nn34)sc2c1	69 (inactive)
O=C(Cn1cnc(-c2ccc(F)cc2)cc1=O)N1CCN(c2cccc(Cl)c2)CC1	70 (inactive)
CSc1nc2ccc(NC(=O)c3ccc(Oc4ccc(C(=O)Nc5ccc6nc(SC)sc6c5)cc4)cc3)cc2s1	63 (inactive)
O=C(COc1ccc(Cl)cc1)Nc1ccc2c(c1)C(=O)NCCO2	60 (inactive)
Cn1nccc1-c1nnc(NC(=O)c2c(F)cccc2Cl)o1	75 (inactive)
O=C(Cn1nc(-c2ccc(F)cc2)c2sc(N3CCCC3)nc2c1=O)Nc1ccc(F)cc1F	92 (inactive)
O=C(CSc1nnc2ccc(-c3cccs3)nn12)NCCc1ccccc1	54 (inactive)
COc1ccccc1CCNC(=O)C(=O)NC1CCCCCC1	51 (inactive)
Nc1c(C(=O)c2cccc(Br)c2)sc2nc3c(c(-c4cccs4)c12)CCCC3	-15 (inactive)
Cc1cc(C)c2nc(N(CCn3cccn3)C(=O)c3cc4ccccc4o3)sc2c1	66 (inactive)
CS(=O)(=O)NCC(c1ccco1)N1CCOCC1 (stereo unspecified)	57 (inactive)
COC(=O)Nc1ccc2c(c1)C(=O)N(C)c1ccccc1O2	57 (inactive)
COc1ccc2oc(-c3csc(NC(=O)C4COc5ccccc5O4)n3)cc2c1 (stereo unspecified)	66 (inactive)
c1ccc(-c2nc(SCc3nc4ccccc4[nH]3)oc2-c2ccccc2)cc1	64 (inactive)
CS(=O)(=O)c1ccc(Nc2nc(C(=O)NC3CC3)cs2)cc1	62 (inactive)

SMILES	FP signal (polarization)
C=CCn1c(SCCC(=O)Nc2scc(-c3ccc(Cl)cc3)c2C(=O)OCC)nc2sc3c(c2c1=O)CCC(C)C3 (stereo unspecified)	84 (inactive)
C=CCn1c(SCC(=O)Nc2nsc(-c3ccccc3)n2)nc2scc(-c3ccco3)c2c1=O	98 (inactive)
O=C(CCCSc1ccc(NC(=O)C2CC2)nn1)NCc1ccccn1	67 (inactive)
COCCN1CCCc2ccc(NS(=O)(=O)c3ccc(C)c(Cl)c3)cc21	78 (inactive)
Nc1cc(-c2ccccc2)no1	63 (inactive)
CCSc1cccc(C(=O)Nc2ccc3nc(C)sc3c2)c1	80 (inactive)
OCc1cnc(SCc2ccc(Cl)c(Cl)c2)n1Cc1ccc(F)cc1	67 (inactive)
COc1cccc2cc(C(=O)Nc3ccc4nc(N5CCN(C)CC5)sc4c3)oc12	64 (inactive)
O=C(C1=C(O)C(=O)N(CCCN2CCOCC2)C1c1ccco1)c1cccs1 (stereo unspecified)	57 (inactive)
Cc1cc(-c2nnc(NC(=O)CCCS(=O)(=O)c3ccc(F)cc3)o2)nn1C	61 (inactive)
O=C(Cc1csc(Nc2ccc(F)cc2)n1)NCc1ccccn1	9 (active)
CC1(C)Cc2cccc(OCc3ccc(C(=O)NCCN4CCOCC4)cc3)c2O1	54 (inactive)
O=C(CC1CCCCN1S(=O)(=O)c1cccs1)Nc1ncccn1 (stereo unspecified)	69 (inactive)
O=S(=O)(c1cccnc1)N1CCN(c2ccc(-c3cccs3)nn2)CC1	69 (inactive)
Cc1cccc(NC(=O)Nc2ccc(Nc3ccc(-n4cccn4)nn3)cc2)c1C	85 (inactive)
Clc1ccc(C=Nc2cccnc2)c(Cl)c1	63 (inactive)
COc1ccc(-c2csc3c(=O)n(Cc4cc(=O)n5ccccc5n4)cnc23)cc1OC	-23 (active)
COc1ccc(CCNC(=O)c2cccc(NS(=O)(=O)c3cccc(F)c3)c2)cc1OC	72 (inactive)
Cc1noc(NS(=O)(=O)c2ccc(N/C=C(\C#N)c3nc4ccccc4n3C)cc2)c1C	68 (inactive)
CSc1cccc(NC(=O)C(=O)NCCN2CCN(c3ccccc3F)CC2)c1	87 (inactive)
COc1ccccc1/C=C/C(=O)NC(=S)N1CCCC1	59 (inactive)
COC(=O)c1cc(OC)c(OC)cc1NC(=O)C1Cc2ccccc2C(=O)O1 (stereo unspecified)	56 (inactive)
O=C(Nc1ccc([N+](=O)[O-])cc1)Nc1nc(-c2nc3ccccc3s2)cs1	65 (inactive)
Cc1cc(C(=O)Nc2sccc2-c2nc3ccccc3s2)on1	107 (inactive)

SMILES	FP signal (polarization)
CCOC(=O)c1nn(-c2ccccc2C)c(=O)cc1NCCC(c1ccccc1)c1ccccc1	54 (inactive)
N/C(CS(=O)(=O)c1ccc(Cl)cc1)=N/O	56 (inactive)
CCOC(=O)Cn1c(=NC(=O)c2ccnn2C)sc2cc(C(C)C)ccc21	69 (inactive)
O=C(N/N=C\c1ccncc1)N/N=C\c1ccncc1	54 (inactive)
O=C(O)CCNC(=S)Nc1ccc(F)c(Cl)c1	54 (inactive)
NNC(=O)c1cccnc1N	51 (inactive)
COc1ccc2nc(-c3ccc(NC(=O)c4c(F)cccc4Cl)cc3)cn2n1	122 (inactive)
Cc1ccnc(NS(=O)(=O)c2ccc(NC(=O)c3ccc([N+](=O)[O-])o3)cc2)n1	61 (inactive)
COc1ccc2nc(-c3ccc(F)c(NC(=O)c4ccccc4C(F)(F)F)c3)cn2n1	87 (inactive)
NC(=O)c1c(NC(=O)CCSc2ccc(Cl)cc2)sc2c1CCCCC2	102 (inactive)
O=C(/C=C/c1cccc(F)c1)c1cccs1	64 (inactive)
Cc1ccc2nc(N(CCN(C)C)C(=O)c3ccc(S(=O)(=O)N4CCCCCC4)cc3)sc2c1	90 (inactive)
CCOc1ccc(S(=O)(=O)Nc2ccc3c(c2)CN(C(=O)C2CC2)CC3)cc1F	66 (inactive)
CN(C)c1ccc(C=NS(=O)(=O)c2cccs2)cc1	57 (inactive)
COC(=O)c1c(N2C(=O)C3ON(c4ccc(Cl)cc4)C(c4ccco4)C3C2=O)sc(C)c1C (stereo unspecified)	25 (active)
CCn1cc(NC(=O)N2CCc3ccccc32)c2ccccc21	53 (inactive)
COc1ccccc1CCNC(=O)Cc1csc(Nc2ccc(F)cc2)n1	65 (inactive)
COc1cccn(Cc2n[nH]c(=S)n2C)c1=O	59 (inactive)
COC(=O)c1cccn1-c1ccc(F)cc1	56 (inactive)
Cc1ccc(-c2nc(N3CCOCC3)sc2-c2ccc([N+](=O)[O-])cc2)cc1	74 (inactive)
Cn1nc(-c2ccc3ccccc3c2)c(=O)n(C)c1=S	50 (inactive)
N#CC(c1ccccc1)N1CCSCC1 (stereo unspecified)	56 (inactive)
SCCc1nc2ccccc2[nH]1	63 (inactive)
CCOC(=O)c1oc2ccccc2c1NC(=O)c1cccc(N2C(=O)CCC2=O)c1	74 (inactive)

SMILES	FP signal (polarization)
COc1ccc(C(=O)Nc2nc(-c3ccccc3)c(C)s2)cc1	33 (active)
CCCC(=O)Oc1c(Cl)cc(N(C(=O)CCC)S(=O)(=O)c2ccc(C)cc2)cc1Cl	50 (inactive)
Clc1ccc(-c2csc(-c3ccncc3)n2)cc1	51 (inactive)
CCC(CC)C(=O)Nc1nnc(SCc2cc(=O)c(OC(=O)c3ccc(S(=O)(=O)N(CC)CC)cc3)co2)s1	53 (inactive)
Cc1nc(-c2ccc(S(=O)(=O)N3CCN(C(=O)c4ccco4)CC3)s2)cs1	60 (inactive)
CN(C)C(C#N)c1cccc(Cl)c1Cl (stereo unspecified)	69 (inactive)
O=C(NCCC1=CCCCC1)C(=O)NCC(c1ccco1)N1CCOCC1 (stereo unspecified)	57 (inactive)
C=CCN(CC=C)S(=O)(=O)c1ccc(C(=O)Nc2nc(-c3ccc4ccccc4c3)cs2)cc1	86 (inactive)
COc1ccc(Cl)c2sc(NNC(=O)c3ccc(S(=O)(=O)N4CCc5ccccc5C4)cc3)nc12	11 (active)
COc1cc(-c2nnc(NC(=O)c3ccc([N+](=O)[O-])cc3)o2)cc(OC)c1OC	54 (inactive)
Cc1ccccc1OCCCn1c(C2CC(=O)N(C(C)(C)C)C2)nc2ccccc21 (stereo unspecified)	69 (inactive)
O=C(/C=C/c1cccs1)Nc1nnc(-c2cc3ccccc3o2)o1	56 (inactive)
COc1ccc(S(=O)(=O)CC(=O)Nc2cc(C)nn2-c2nc3ccccc3s2)cc1	78 (inactive)
CCc1ccccc1NC(=O)c1csc(Nc2ccc(S(C)(=O)=O)cc2)n1	77 (inactive)
O=C(Cc1csc(Nc2ccccc2)n1)NCc1ccccc1Cl	63 (inactive)
COc1ccc(OC)c(-c2cc3ccc(O)c(CN4CCN(C)CC4)c3oc2=O)c1	37 (active)
O=C(Nc1ccc(Br)cc1)Nc1c[nH]c2ccccc12	56 (inactive)
CCn1nc(C(=O)Nc2cc(C)nn2-c2nc3ccc(OC)cc3s2)cc1C	71 (inactive)
Cc1cc(-c2nnc(NC(=O)Cc3ccc(F)cc3)o2)n(C)n1	70 (inactive)
CCCCOc1ccccc1-c1cc2c(SCC(=O)Nc3ccc(NC(C)=O)cc3)nccn2n1	70 (inactive)
C=Cc1cc2ccc(C)cc2nc1Cl	58 (inactive)
COc1cccc(-n2c(=S)sc3c(=O)[nH]c(SCC(=O)Nc4ccc(C)c(F)c4)nc32)c1	48 (inactive)
O=C(O)/C=C/C(=O)Nc1ccc(Oc2ccc(Cl)cc2)cc1	53 (inactive)
COc1ccc(-c2nnc(NC(=O)/C=C/c3ccccc3Cl)o2)c(OC)c1	35 (active)
